PubChem BioAssay (NCI)
About 79,000 compounds went through this panel and 15% of them were active in at least one assay; those are over-represented in the sample as a whole. Rule as the data show it: active = growth inhibition above about 70%; inactive = the rest.

How the values were obtained:
[1] = NCI Yeast Anticancer Drug Screen. Data for the rad50 strain (AID 155);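 also: 0% = growth of vehicle-only cultures of the same strain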; conditions: S. cerevisiae rad50 strain growth inhibition; at 50.0 µM; stronger effect = higher value
Summary of the method: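 Vehicle-treated cultures provide the reference for the growth inhibition reported for compound-exposed, repair-deficient yeast.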

[2] = NCI Yeast Anticancer Drug Screen. Data for the mec2-1 strain (AID 157); conditions: S. cerevisiae mec2-1 strain, at 50.0 µM, stronger effect = higher value
Summary of the method: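 mec2-1 yeast strain, carrying an alteration in DNA damage repair or cell cycle control, was exposed to compounds; growth inhibition was measured relative to vehicle-treated controls.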

[3] = NCI Yeast Anticancer Drug Screen. Data for the sgs1 mgt1 strain (AID 161);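 also: 0% = growth of cultures given vehicle only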; conditions: S. cerevisiae sgs1 mgt1 strain, at 50.0 µM, stronger effect = higher value
Summary of the method: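 Percent growth inhibition was derived by comparing compound-exposed mutant yeast with vehicle-exposed cultures. The strain carries alterations in DNA damage repair.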

[4] = NCI Yeast Anticancer Drug Screen. Data for the cln2 rad14 strain (AID 165);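 also: 0% = growth equal to vehicle treated cultures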; conditions: S. cerevisiae cln2 rad14 strain, at 50.0 µM, stronger effect = higher value
Summary of the method: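 Yeast carrying cln2 and rad14 alterations (cell cycle control and DNA damage repair) were exposed to compounds. Growth inhibition was measured against vehicle-treated controls.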

[5] = NCI Yeast Anticancer Drug Screen. Data for the bub3 strain (AID 167); conditions: S. cerevisiae bub3 mutant strain, at 50.0 µM, stronger effect = higher value
Summary of the method: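 Mutant yeast screening strain plus compound; vehicle-treated cultures serve as the 0% inhibition reference.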

[6] = NCI Yeast Anticancer Drug Screen. Data for the mlh1 rad18 strain (AID 175); conditions: S. cerevisiae mlh1 rad18 strain growth inhibition; at 50.0 µM; stronger effect = higher value
Summary of the method: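 Growth inhibition of the yeast strain was measured after compound exposure and expressed relative to vehicle-treated controls. The strain carries defined defects in DNA damage repair.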

Measured: growth inhibition

CN(C)[C@@H]1C(=O)C(C(=O)NCNc2cccc(C(=O)O)c2C(=O)O)=C(O)[C@@]2(O)C(=O)C3=C(O)c4c(O)cccc4[C@@](C)(O)[C@H]3C[C@@H]12
inactive: [1] 2.95% | [2] 6.45% | [3] 21.8% | [4] -17.2% | [5] -1.1% | [6] 31.4%

Cc1cccc(Cl)c1OCC(=O)O
inactive: [1] -1.25% | [2] -8.55% | [3] -1.95% | [4] -35.8% | [5] -20.8% | [6] -13.2%

O=S(=O)([O-])[O-].O=c1[nH]cnc2nc[n-]c12.[OH3+].[OH3+].[Zn+2]
inactive: [1] -26.8% | [2] -29.2% | [3] -20.6% | [4] -7.9% | [5] -30.9% | [6] -36.2%

CCCC(CO)OC(=O)Nc1ccc(-c2ccccc2)cc1 (centres undefined)
inactive: [1] -7.75% | [2] -1.1% | [3] -2.15% | [4] -56% | [5] 27.4% | [6] 11.9%

CCN(CC)C(=O)C1CCN(Cc2ccc3c(c2)CCC3)CC1
inactive: [1] -4.1% | [2] 42.5% | [3] -1.2% | [4] -16.6% | [5] 2.9% | [6] 3.95%

Fc1ccc(CN2COc3c(ccc4cccnc34)C2)c(F)c1
inactive: [1] 57.6% | [2] 43.6% | [3] 57.1% | [4] 29.6% | [5] 49% | [6] 52.2%

Clc1ccc(C(Cl)(c2ccc(Cl)cc2)C(Cl)(Cl)Cl)cc1
inactive: [1] -14.1% | [2] -14.4% | [3] -7.4% | [4] -6.2% | [5] 32.9% | [6] 11.8%

C=CCN1C(=O)CS/C1=N\NC(=O)c1c(C)nc2sccn12
inactive: [1] -16.3% | [2] -4.15% | [3] -8.95% | [4] -7.4% | [5] -22.8% | [6] -28.4%

CC(=O)Oc1cc(N(C)C)ccc1SC(Cl)(Cl)Cl
inactive: [1] -14.7% | [2] -17.9% | [3] -12.1% | [4] -61.6% | [5] 22.6% | [6] -25.6%

CCCCc1ccc(Nc2nc(SC)c3[nH]cnc3n2)cc1
inactive: [1] 0.85% | [2] -17.6% | [3] 28.9% | [4] 16.1% | [5] 29.7% | [6] -37.7%

CCOc1cc(F)cc([N+](=O)[O-])c1
inactive: [1] -11.6% | [2] 5.3% | [3] -20.9% | [4] -14.9% | [5] 19.1% | [6] 5.7%

O=C(/C=C(\O)C(=O)O)/C=C(\O)c1ccc(Cl)cc1
inactive: [1] -15.7% | [2] 0.7% | [3] -27.4% | [4] -10.4% | [5] -23.8% | [6] -31.5%

COc1ccc(/C=C/C(=O)c2ccc(F)cc2)cc1
inactive: [1] 8.85% | [2] -16.4% | [3] -12.4% | [4] -35.4% | [5] -6.5% | [6] 10.2%

COc1ccc(N=Nc2cc(OC)c(N=Nc3c(O)c4ccccc4[nH]c3=O)cc2OC)cc1
inactive: [1] 18.1% | [2] 16.8% | [3] 25.1% | [4] 13.8% | [5] -14.2% | [6] 17.1%

CC1=CC(C)(C)NC(=S)N1C1CCCCC1
inactive: [1] 9.75% | [2] -6.85% | [3] 6.3% | [4] -5% | [5] 6.55% | [6] 14.6%

O=C1c2ccccc2C(=O)N1C/C=C/CN1C(=O)c2ccccc2C1=O
inactive: [1] 6.85% | [2] -5.7% | [3] 12.2% | [4] -9.4% | [5] 8.05% | [6] 2.5%

O=c1oc2ccc(Br)cc2cc1-n1nnc2ccccc21
inactive: [1] -0.45% | [2] -6.55% | [3] 2.45% | [4] 0.6% | [5] 15.9% | [6] 5.55%

Cc1[nH]c(N)nc(=S)c1CCC(C)C
inactive: [1] -16.6% | [2] -9.7% | [3] -1.05% | [4] -100% | [5] -1.55% | [6] 17.2%

c1ccc(C2OC(c3ccccc3)c3ccccc32)cc1 (centres undefined)
inactive: [1] 7.55% | [2] -6.8% | [3] 12.4% | [4] -2.05% | [5] 24.1% | [6] 12.2%
